This passage reports growth results from PubChem BioAssay (NCI).

This is part of a sample that, as a whole, favours compounds with a hit. Of some 83,000 tested, about 20% had one in any assay.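 A percent growth of 40 corresponds to 60% growth inhibition; 0 means no net growth; -100 means all cells died. Active threshold: below 10.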 Unmarked numbers belong to inactive results. Calls of active or inactive are those of the source.

The test system of this test is HL-60(TB) leukemia. Description: NCI-60 one-dose screen, 48 h (100 = growth as untreated, 0 = no growth, -100 = all killed). The following applies: 10 µM unless noted. How it is done: Growth inhibition of the HL-60(TB) human tumor cell line is measured as a screen for anti-cancer activity. Cells are grown in 96 well plates and exposed to the test compound for 48 hours. Compounds are tested at a single concentration, which is 10^-5 M for most compounds. The reported endpoint is percent growth (GI% or GIPRCNT), where numbers from 0 - 100% represent growth inhibition, and numbers from -100% - 0 represent cell death. For example, a value of 40 represents 60% growth inhibition. A value of 0 means no net growth occurred over the course of the experiment. A value of -40 indicates 40% of cells at the beginning of the experiment died by the end of the experiment. A value of -100 means all cells are dead at the end of the experiment.
NCI-60 Human Tumor Cell Lines Screen was performed using the standard one-dose NCI protocol, which is described in more detail at https://dtp.cancer.gov/discovery_development/nci-60/default.htm.
Compounds with GIPRCNT values below 10 were considered active. Activity score was based on GIPRCNT using the following formula: […]
Score is 0 for GIPRCNT values of 100 or above, 50 for GIPRCNT values of 0, and 100 for GIPRCNT values of -100.
Take `COc1ccc(-c2nnc(SCc3ccc(O)c4ncccc34)o2)cc1`: the growth is 18.3%. In the case of `Cn1ccnc1C(=O)/C=C/c1ccc(CNC(=O)c2ccc(Cl)cc2)cc1`, the growth is -25.5% (active).

On to `NS(=O)(=O)c1ccc(Nc2nc(N/N=C/c3ccccn3)nc(Nc3ccccc3)n2)cc1`, for which the growth is 2.68% (active). As for `COc1ccc(NC2=CC(=O)C(C)=C(C)C2=O)cc1`, the figure is 80.2%; as for `O=c1oc2ccc(-c3ccc(F)cc3F)cc2c(=O)n1-c1cccc(C(F)(F)F)c1`, -32.7% (active).

Take `COc1ccc(CCOc2cc3c(cc2OC)CCN(C(=O)NCc2cocn2)C3c2ccc(C)cc2C)cc1` (stereo not given): the growth is 5.9% (active).

In the case of `COc1ccc(C(=O)/C=C/c2ccc(OCc3ccc(Cl)cc3)c(OC)c2)cc1OC`, the growth was 4.56% (active). The figure for `COc1ccccc1-n1cc(C#N)c(N)c1C(=O)c1ccc(C)cc1` is 56.7%. Take `NC(=O)c1c(NC(=O)c2cccc(C(F)(F)F)c2F)sc2c1CCC(=O)C2`: the growth is 15%. As for `N[C@@H](Cc1cn(-c2ccnc3ccccc23)nn1)C(=O)O`, the growth is 110%.

As to `N#Cc1cccc(NC(=O)c2cc(-c3ccc(F)cc3F)ccc2O)c1`, the growth is -29.2% (active). As for `CN(C)S(=O)(=O)c1ccc(-c2nc(C(Cl)Cl)nc3cc(-c4ccc(F)cc4)nn23)cc1`, the figure is 6.96% (active); as for `CN1CCN(Cc2ccc(NC(=O)c3cncc(C#Cc4cnc5ccc(N)nn45)c3)cc2C(F)(F)F)CC1`, 2.82% (active). The figure for `COc1cc(-c2nc3ccc(-c4nnc(SCC(=O)Nc5ccc(C(C)=O)cc5)o4)cc3[nH]2)cc(OC)c1OC` is 104%; for `O=C1/C(=C/c2cc(F)cc(F)c2)Cc2cc3c(cc21)OCO3` it is 3.69% (active); for `CC(C)(O)c1cncc(-c2ccc3ncnc(N4CCc5cc(F)c(Cl)cc54)c3c2)c1` it is 1.38% (active). The figure for `O=[N+]([O-])c1ccc(NC(=S)NNC(=S)Nc2ccc(F)cc2)cc1` is 84.8%; for `COc1ccc(-c2nc(SCCC(C)C)nc(N/N=C\c3ccc(O)cc3)c2C#N)cc1` it is 73.3%.

Regarding `Cn1cc(-c2nn3cc(-c4ccncc4)nc3s2)c2cc(Cl)ccc21`, the growth was -16% (active).

For the compound `Cc1ccc(C2CC(c3ccc(Nc4nc(NCCO)nc(Nc5ccc(Cl)cc5)n4)cc3)=Nc3c(N)nc(N)nc3N2)cc1` (stereo not given), the growth was 10.2%. As for `CN(C)c1ccc(/C=c2\sc3nc4ccccc4n3c2=O)cc1`, the figure is 94.7%; as for `COc1ccc(-c2nc3ccc(-c4nnc(SCC(=O)Nc5ccc(C(=O)/C=C/c6ccc(Cl)cc6)cc5)o4)cc3[nH]2)cc1`, 94.1%; as for `CC(=O)C1=C(C)NC(NN)=NC1c1cccc(Cl)c1` (stereo not given), 115%.

Consider `O=C1C(SCc2ccccc2)=C(Cl)CN1c1ccc(Cl)cc1`, for which the growth was 44%. The figure for `C#C[C@]1(O)CC[C@H]2[C@@H]3CC=C4c5sc(-c6cccc(O)c6)nc5CC[C@]4(C)[C@H]3CC[C@@]21C` is -30.7% (active).

On to `O=C(Nc1ccc2c(ccn2Cc2ccccn2)c1)c1ccnnc1`, for which the growth was 145%. The figure for `COc1cc(-c2nc(SCCC(C)C)nc(NNC(=O)c3ccncc3)c2C#N)cc(OC)c1OC` is 116%. The figure for `O=S(=O)(NCCCNc1nccc(-n2cnc3ccccc32)n1)c1ccc(F)cc1` is 90.9%; for `Clc1ccc2c(NCCCn3ccnc3)c3oc4ccccc4c3nc2c1` it is 40.4%; for `Cc1cccc(NC(c2cc3cccc4ccc5cccc2c5c43)c2nnnn2C(C)(C)C)c1C` (stereo not given) it is 91.9%. The figure for `COc1cc(/C=C/C(=O)c2cc(OC)c(OC)c(OC)c2)ccc1OCc1ccccc1` is -9.27% (active); for `CC1=C(C)C(=O)C(Nc2ccc(C)c(C)c2)=C(Br)C1=O` it is -37.7% (active). Consider `COc1ccc(NS(=O)(=O)c2ccc(-c3cnc(C4CC4)o3)cc2)cc1Cl`, for which the growth is 3.27% (active). Turning to `COc1cc2oc(-c3cccc(NC(=O)c4cc(NC(=O)[C@H](C)NC(=O)OC(C)(C)C)ccc4C)c3)cc(=O)c2c(OC)c1OC`, the growth was 62.6%. As for `O=C(Nc1ccccc1)Nc1nc2ccc([N+](=O)[O-])cc2[nH]1`, the figure is 70.2%. The figure for `COc1ccc(/C=C/C(=O)c2ccc(NC(=O)CSc3nnc(-c4ccc5nc(-c6ccc(Cl)cc6)[nH]c5c4)o3)cc2)cc1` is 78.6%; for `C=C(C)[C@@H]1CC[C@]2(C(=O)NC3CCCCC3)CC[C@]3(C)[C@H](CC[C@@H]4[C@@]5(C)CC[C@H](N)C(C)(C)[C@@H]5CC[C@]43C)[C@@H]12` it is 74.5%. In the case of `Nc1ncc(-c2ccc(NS(=O)(=O)c3ccc(Cl)c(Cl)c3)cc2)[nH]1`, the growth is 47.7%. As for `O=C(NCCCNc1cc(-c2cn(-c3ccccc3)nc2-c2cccc(O)c2)ccn1)Nc1ccc(F)cc1`, the figure is 1.09% (active). As for `CCCCc1nc2c(N)nc3ccccc3c2n1Cc1cccc(CN)c1`, the figure is 11.9%.
